NPR1 antag – Natriuretic polypeptide receptor (hNpr1) antagonism - Primary qHTS. HEK293 hNpr1 GloSensor cGMP, ANP-stimulated luminescence. 76,000 tested, 1.6% active. Atrial natriuretic peptide receptor 1 (Homo sapiens), P16066. AID 1347048, 2019. Potency, µM (doses to about 46.3 µM), for the others: at the highest dose activity change, negative = inhibition, actives largely listed as inhibitors; calls by dose curve; note: % is set by controls: 0 for no effect and ±100 for the full control effect; nearly all actives have a fitted effect of over 60% in size
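HEK293 cells stably expressing human Npr1 and cGMP GloSensor pGS-40F, loaded 2 h with 2% GloSensor reagent, given compound 30 min at room temperature. Luminescence read before and 20 min after 0.1 nM hNppA.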
FLuc inh-1 – Firefly luciferase inhibition profiling of diverse chemical library using quantitative high-throughput screening; purified P. pyralis luciferase, luminescence, biochemical; Potency, µM (top dose mostly 115 µM), most hits filed as inhibitors; 76,000 tested, 2.5% active; AID 1347043, 2019; note: % is set by controls: 0 for no effect and ±100 for the full control effect; nearly all actives have a fitted effect of over 65% in size
Target sequence (P08659 whole entry, looked up): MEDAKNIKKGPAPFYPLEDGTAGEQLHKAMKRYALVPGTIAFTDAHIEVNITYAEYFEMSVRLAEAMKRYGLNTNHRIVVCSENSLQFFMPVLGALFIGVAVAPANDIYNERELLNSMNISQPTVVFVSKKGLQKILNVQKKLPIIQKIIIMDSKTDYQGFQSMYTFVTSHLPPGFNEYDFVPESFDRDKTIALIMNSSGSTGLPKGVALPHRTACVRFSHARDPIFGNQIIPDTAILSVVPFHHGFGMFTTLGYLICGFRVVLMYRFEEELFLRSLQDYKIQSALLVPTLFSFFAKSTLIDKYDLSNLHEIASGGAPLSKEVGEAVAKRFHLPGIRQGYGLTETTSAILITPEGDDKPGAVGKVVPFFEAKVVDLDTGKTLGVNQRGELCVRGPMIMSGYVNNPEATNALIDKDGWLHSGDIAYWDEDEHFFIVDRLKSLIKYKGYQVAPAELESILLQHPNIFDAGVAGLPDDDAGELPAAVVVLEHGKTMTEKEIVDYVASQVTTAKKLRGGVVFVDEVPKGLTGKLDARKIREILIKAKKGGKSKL
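Luminescence read by CCD imager after adding enzyme (10nM final) to wells holding compound, titrated in qHTS. Substrates 10uM each D-luciferin and ATP; buffer 50mM Tris acetate pH 7.5, 10mM Mg acetate, Tween-20, BSA.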
HEK293 tox – Cytotoxic Profiling in HEK 293 Cell Line of Diverse Libraries Using Quantitative High-Throughput Screening; HEK 293 viability, ATP luminescence (CellTiter-Glo), 48-72 h; Potency, µM (series often up to 115 µM), for inactives: at the highest dose activity change, negative = cytotoxicity, most hits filed as inhibitors; 94,000 tested, 6.6% active; AID 1345083, 2018; note: % is set by controls: 0 for no effect and ±100 for the full control effect; nearly all actives have a fitted effect of over 60% in size
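Read-out: CellTiter-Glo ATP luminescence. Cells: HEK 293, 250 cells/well. Exposure: 48 or 72 hr, 37 degree Celsius.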
SNCA expr inh – Primary qHTS assay for inhibitors of alpha-synuclein gene (SNCA) expression. HEK-293 SNCA-luciferase knock-in, luminescence, 24 h. Potency, µM (series often up to 57.2 µM), inactives show at the top dose activity change, negative = inhibition, usual class: inhibitors. 140,000 tested, 0.17% active. AID 1671194, 2021;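 note: plate controls were DMSO cells for no effect and cell-free wells for full effect; nearly all actives have a fitted effect of over 45% in size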
HEK293 viab – GF-AFC viability counterscreen for inhibitors of alpha-synuclein gene (SNCA) expression | HEK-293-SNCA-luc viability, GF-AFC fluorescence, 24 h | Potency, µM (top dose mostly 57.1 µM), for inactives: at the highest dose activity change, negative = cytotoxicity, most hits filed as cytotoxic | 150,000 tested, 0.12% active | AID 1671193, 2021;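 note: 0% = DMSO-treated cells and -100% = medium-only wells without cells; nearly all actives have a fitted effect of over 30% in size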
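HEK-293-SNCA-luc cells (1500/well) plated 24 h, then exposed 24 h to a dilution series; GF-AFC added 30 min at 37C, fluorescence 405/540 nm; normalised to medium-only and DMSO wells, Hill fit.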
3T3 cytotox – Cytotoxic Profiling in NIH 3T3 Cell Line of Diverse Libraries Using Quantitative High-Throughput Screening. NIH 3T3 viability, CellTiter-Glo ATP luminescence, 48-72 h. 94,000 tested, 4.3% active. AID 1345082, 2018. Potency, µM (titrated, usually from 96.7 µM), for the others: at the top dose activity change, negative = cytotoxicity, most hits filed as inhibitors; note: % is set by controls: 0 for no effect and ±100 for the full control effect; nearly all actives have a fitted effect of over 55% in size
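Cytotoxicity is measured as loss of cellular ATP: NIH 3T3 cells (400/well) are exposed to compound for 48 or 72 hr at 37 °C, then CellTiter-Glo luminescence is imaged after 10 min at room temperature.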
FLuc SDR no ATP – Firefly luciferase (FLuc-C-HiBiT) SDR gain of signal screen - without ATP | 1,300 tested, 7.8% active | Purified FLuc-C-HiBiT, Nano-Glo HiBiT luminescence, no ATP | shares compounds with FLuc inh-1 | Potency, µM (highest dose often 32.7 µM), inactives show at the highest dose activation (signal gain), actives largely listed as activators; note: nearly all actives have a fitted effect of over 55% in size
FLuc SDR ATP – Firefly luciferase (FLuc-C-HiBiT) SDR gain of signal screen - plus ATP; Potency, µM (top dose mostly 32.7 µM), inactives show at the top dose activation (gain of signal), usual class: activators; 1,300 tested, 8.7% active; shares compounds with FLuc inh-1; purified FLuc-C-HiBiT + ATP, HiBiT complementation luminescence;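 note: signal reports ligand binding via conformational change of the enzyme rather than luciferase catalysis; % of control where 0% means no effect; nearly all actives have a fitted effect of over 55% in size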
FLuc inh-2 – Firefly luciferase (FLuc-C-HiBiT) enzymatic inhibition screen - Functional assay. shares compounds with FLuc inh-1. purified FLuc-C-HiBiT enzyme, luciferin luminescence. Potency, µM (series often up to 32.7 µM), inactives show at the highest dose activity change, negative = inhibition, hits mostly inhibitors. 1,300 tested, 42% active; note: % is set by controls: 0 for no effect and ±100 for the full control effect; nearly all actives have a fitted effect of over 70% in size
Active calls of the source: *; i = inactive; ? = inconclusive; . = no result shown; [ ] = remark or other dose. The list is not random: actives were taken first. Their share in the collection is about 7.4%. Unless noted, calls come from the whole dose curve; as a rule, active = well fitted curve in the direction sought with a large enough effect; inconclusive = small, poorly fitted or top-dose-only effect, or another doubt; inactive = no such curve, though single readings can be large; an effect the other way counts as inactive or inconclusive. Potency is the fitted concentration of half-maximal effect.

SMILES	NPR1 antag	FLuc inh-1	HEK293 tox	SNCA expr inh	HEK293 viab	3T3 cytotox	FLuc SDR no ATP	FLuc SDR ATP	FLuc inh-2
O=C(c1cccnc1)N1CC(CNc2ccccc2)C2(C1)CN(c1ccccc1)C2 (stereo not given)	2%[70.6 µM]	i	?	-18%[87.6 µM]	-10%[87.6 µM]	?	.	.	.
Cc1ccc(-n2ncc3c(N(C)C)ncnc32)cc1Cl	.	.	.	23%	7%	.	?	?	2.2µM*
CCn1cnnc1CC1CCCN(S(=O)(=O)c2ccc(OC)cc2)C1 (stereo not given)	.	.	-23%	-15%	3%	-23%	.	.	.
O=C(O)c1ccccc1-c1nc2ccccc2s1	.	.	.	.	.	.	23%	14%	-15%
CN1C(=O)C2(CCN(Cc3ccc(C(F)(F)F)cc3)C2)c2ccccc21 (stereo not given)	-29%	i	?	-19%	6%	-30%	.	.	.
COc1ccc(CNC(=O)C[C@@H]2C[C@@H](C(C)C)[C@H](CNC(=O)c3cccnc3)C=C2C)cc1	-13%	14µM*	?	3%	-13%	?	11%	10%	7%
CC(Cc1cnccn1)Nc1ccc(-c2nc(-c3cccc(Cl)c3)no2)cn1 (stereo not given)	?	3.5µM*	?	148%	1%	?	14%	16%	?
Nc1nc2c([nH]c(=O)n2C2CC(O)C(CO)O2)c(=O)[nH]1 (stereo not given)	.	.	.	.	.	.	13%	11%	6%
COc1ccc2c(c1)C(COCc1ccc(C(=O)O)cc1)CC(C)(C)O2 (stereo not given)	.	.	i	.	.	?	.	.	.
CCOC(=O)C1CCN(C(=O)C2CCc3nnc(CNC(=O)NC(C)(C)C)n32)CC1 (stereo not given)	.	.	-8%	14%	-4%	-4%	.	.	.
Cc1nc(CN2CCOc3c(O)cc(-c4nc5ccccc5s4)cc3C2)no1	-1%	i	?	57%	0%	-23%	14%	7%	-11%
COc1ccc(F)cc1-c1ccc(COc2ccc3c(cnn3CCC(=O)O)c2)cc1	2%[70.6 µM]	22µM*	?	-8%[87.6 µM]	0%[87.6 µM]	-31%[138 µM]	16%[49.3 µM]	10%[49.3 µM]	?
Cc1cn2nc(C(=O)Nc3ccc4c(c3)OCCO4)cc2c(N(C)Cc2ccccc2)n1	-1%	10µM*	-24%	-7%	-15%	?	24%	20%	?
COc1ccc(C(=O)N2CCCC(c3nn(-c4ccccn4)c(=O)[nH]3)C2)cc1 (stereo not given)	.	.	i	-6%	2%	i	.	.	.
COc1ccc(-c2cc(N3CCCN(C(=O)c4ccc(Br)cc4)CC3)n[nH]2)cc1	-6%	i	?	29%	-16%	?	.	.	.
CN(C)c1ccc(NC(=O)c2ccc3c(c2)N(C)C2CCCCN2C3=O)cc1 (stereo not given)	-10%	2.8µM*	?	87%	-27%[12.5 µM]	?	14%	17%	?
Cc1ccc(-n2nc(C)c([C@@H]3C=C[C@@H](NC(=O)Nc4ccc(Cl)cc4)C3)c2C)cc1Cl	?	10µM*	16µM*	?	?	28µM*	15%	16%	?
O=C(NCCc1ccccc1)c1ccc2c(c1)nc1n2CCOC1	.	.	.	?	0%	.	?	?	8.8µM*
COc1ccccc1NC(=O)Cn1c(-c2cccc(Cl)c2)nc(C)c(CCO)c1=O	-3%	i	?	9%	-22%	-25%	.	.	.
O=C(Nc1cccc(-c2ccc(N3CCOCC3)nn2)c1)Nc1cccc(C(F)(F)F)c1	11µM*	1.8µM*	28µM*	-42%	?	?	?	18%	5µM*
CC(=O)c1ccc(NC(=O)CCc2c(C)nc3cc(-c4ccc(Cl)cc4)nn3c2C)cc1	.	.	.	?	-10%	.	19%	?	?
Cc1ccc(CNC(=O)C2CCN(C(=O)c3nnn4c3COC(c3ccc(C)cc3)C4)CC2)cc1 (stereo not given)	-1%	i	1%	5%	-3%	2%	.	.	.
O=C(N1c2ccccc2CC1c1noc(C2CCOCC2)n1)C1(c2ccccc2)CC1 (stereo not given)	-21%	8.9µM*	?	194%	2%	-23%	19%	14%	?
COc1cc(NC(=O)c2ccc(-c3ncn[nH]3)cc2)ccc1NC(=O)C(C)(C)C	-14%	11µM*	25µM*	12%	-9%	?	18%	12%	?
Cc1ccc(C(=O)COC(=O)c2cc(-c3cccs3)nc3ccccc23)cc1	.	.	.	25%	-3%	.	12%	11%	?
SMILES	NPR1 antag	FLuc inh-1	HEK293 tox	SNCA expr inh	HEK293 viab	3T3 cytotox	FLuc SDR no ATP	FLuc SDR ATP	FLuc inh-2
Cc1cc(Nc2ncc(Cl)c(Nc3ccccc3S(=O)(=O)C(C)C)n2)c(OC(C)C)cc1C1CCNCC1	.	.	.	36%	-23%	.	.	.	.
COCC(=O)N[C@@H]1CN(C(=O)c2ccc(OC)cc2OC)CC[C@@H]1c1nc(C)no1	.	.	-2%	-3%	2%	-10%	.	.	.
Cc1cncc(C(=O)N2CCOc3c(O)cc(-c4nc5ccccc5s4)cc3C2)c1	-6%	?	40µM*	21%	-28%	?	12%	8%	-11%
Clc1ccc2c(c1)-n1cc(-c3ccccc3)nc1CO2	.	.	.	85%	?	.	16%	11%	-19%
Cc1ccc(-c2cnc([C@@H]3COCCN3Cc3ccccc3F)[nH]2)cc1	-17%[70.6 µM]	i	?	-16%[87.6 µM]	0%[87.6 µM]	?	.	.	.
CC1(C)[C@H]2CC[C@@H](CNC(=O)c3ccccc3Cl)[C@@H]1C2	-16%[70.6 µM]	i	?	-9%[87.6 µM]	2%[87.6 µM]	?	.	.	.
COc1cccc(N2C(=O)NC(=NC3CCCCC3)C23CCN(C(=O)c2ccc(C)cc2)CC3)c1	.	.	-5%	-10%	5%	?	.	.	.

High-throughput results from PubChem.
